Assay results published in the supplement of paper PMC8728848.
About 410 targets per protein were measured; listed, in parts, are those with the strongest signals and a random draw of the rest.

Experiments:
Assay in all cases: glycan array binding signal (z-score within array); higher = stronger binding
Settings in all cases: glycan notation: IUPAC condensed, linker removed
[1] = target: Fuc(a1-2)Gal
In short: (§1)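 Glycan array data were curated from 3228 arrays in the Consortium for Functional Glycomics database and kept only where the protein sequence was available. Glycan names were converted to IUPAC-condensed notation, and columns mapping to the same glycan were averaged. The binding signal is a within-array Z-score, averaged across arrays of the same protein sequence at different concentrations or buffers and across linkers. Negative Z-scores can be read as non-binding.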

[2] = target: Fuc(a1-2)Gal(b1-3)GlcNAc(b1-2)Man(a1-3)[Fuc(a1-2)Gal(b1-3)GlcNAc(b1-2)Man(a1-6)]Man(b1-4)GlcNAc(b1-4)[Fuc(a1-6)]GlcNAc
In short: as §1

[3] = target: Fuc(a1-2)Gal(b1-3)[Fuc(a1-4)]GlcNAc
In short: as §1

[4] = target: Fuc(a1-2)Gal(b1-4)Glc
In short: as §1

[5] = target: Fuc(a1-2)Gal(b1-4)[Fuc(a1-3)]GlcNAc(b1-2)[Fuc(a1-2)Gal(b1-4)[Fuc(a1-3)]GlcNAc(b1-4)]Man(a1-3)[Fuc(a1-2)Gal(b1-4)[Fuc(a1-3)]GlcNAc(b1-2)Man(a1-6)]Man(b1-4)GlcNAc(b1-4)GlcNAc
In short: as §1

[6] = target: Fuc(a1-2)[Gal(a1-4)]Gal(b1-4)GlcNAc
In short: as §1

[7] = target: Fuc(a1-3)[Gal(b1-4)]GlcNAc(b1-2)Man(a1-3)[Fuc(a1-3)[Gal(b1-4)]GlcNAc(b1-2)Man(a1-6)]Man(b1-4)GlcNAc(b1-4)[Fuc(a1-6)]GlcNAc
In short: as §1

[8] = target: Fuc(a1-3)[Gal(b1-4)]GlcNAc6S
In short: as §1

[9] = target: Fuc(a1-3)[GalNAc(b1-4)]GlcNAc
In short: as §1

[10] = target: Gal(a1-3)Gal(b1-3)GlcNAc(b1-2)Man(a1-3)[Gal(a1-3)Gal(b1-3)GlcNAc(b1-2)Man(a1-6)]Man(b1-4)GlcNAc(b1-4)GlcNAc
In short: as §1

[11] = target: Gal(a1-3)Gal(b1-4)GlcNAc(b1-6)GalNAc
In short: as §1

[12] = target: Gal(a1-4)Gal(b1-4)Glc
In short: as §1

[13] = target: Gal(a1-4)Gal(b1-4)GlcNAc(b1-2)Man(a1-3)[Gal(a1-4)Gal(b1-4)GlcNAc(b1-2)Man(a1-6)]Man(b1-4)GlcNAc(b1-4)GlcNAc
In short: as §1

[14] = target: Gal(b1-3)GalNAc
In short: as §1

[15] = target: Gal(b1-3)GalNAc(a1-3)[Fuc(a1-2)]Gal(b1-4)Glc
In short: as §1

[16] = target: Gal(b1-3)GalNAc(a1-3)[Fuc(a1-2)]Gal(b1-4)GlcNAc
In short: as §1

[17] = target: Gal(b1-3)GalNAc(b1-4)Gal(b1-4)Glc
In short: as §1

[18] = target: Gal(b1-3)GlcNAc(b1-2)Man(a1-3)[GlcNAc(b1-4)][Gal(b1-3)GlcNAc(b1-2)Man(a1-6)]Man(b1-4)GlcNAc(b1-4)GlcNAc
In short: as §1

[19] = target: Gal(b1-3)[Fuc(a1-4)]GlcNAc(b1-2)Man(a1-3)[Gal(b1-3)[Fuc(a1-4)]GlcNAc(b1-2)Man(a1-6)]Man(b1-4)GlcNAc(b1-4)[Fuc(a1-6)]GlcNAc
In short: as §1

[20] = target: Gal(b1-4)GlcNAc(b1-2)Man
In short: as §1

[21] = target: Gal(b1-4)GlcNAc(b1-2)Man(a1-3)[Man(a1-6)]Man(b1-4)GlcNAc(b1-4)GlcNAc
In short: as §1

[22] = target: Gal(b1-4)GlcNAc(b1-2)[Gal(b1-4)GlcNAc(b1-4)]Man(a1-3)[Gal(b1-4)GlcNAc(b1-2)Man(a1-6)]Man(b1-4)GlcNAc(b1-4)GlcNAc
In short: as §1

[23] = target: Gal(b1-4)GlcNAc(b1-3)Gal(b1-4)Glc
In short: as §1

[24] = target: Gal6S(b1-3)GlcNAc6S
In short: as §1

[25] = target: Gal6S(b1-4)GlcNAc6S
In short: as §1

[26] = target: GalNAc(b1-4)GlcNAc(b1-2)Man(a1-3)[GalNAc(b1-4)GlcNAc(b1-2)Man(a1-6)]Man(b1-4)GlcNAc(b1-4)GlcNAc
In short: as §1

[27] = target: GlcNAc(a1-4)Gal(b1-3)GlcNAc
In short: as §1

[28] = target: GlcNAc(a1-4)Gal(b1-4)GlcNAc(b1-3)Gal(b1-4)[Fuc(a1-3)]GlcNAc(b1-3)Gal(b1-4)[Fuc(a1-3)]GlcNAc
In short: as §1

[29] = target: GlcNAc(b1-2)Man(a1-3)[GlcNAc(b1-4)][GlcNAc(b1-2)Man(a1-6)]Man(b1-4)GlcNAc(b1-4)GlcNAc
In short: as §1

[30] = target: GlcNAc(b1-3)Gal(b1-4)GlcNAc
In short: as §1

[31] = target: GlcNAc(b1-3)[GlcNAc(b1-4)][GlcNAc(b1-6)]GlcNAc
In short: as §1

[32] = target: Kdn(a2-3)Gal(b1-4)GlcNAc
In short: as §1

[33] = target: Man(a1-2)Man(a1-2)Man(a1-3)Man
In short: as §1

[34] = target: Man(a1-2)Man(a1-3)[Man(a1-6)]Man(a1-6)[Man(a1-2)Man(a1-3)]Man(b1-4)GlcNAc(b1-4)GlcNAc
In short: as §1

[35] = target: Man(a1-3)[Man(a1-6)]Man(b1-4)GlcNAc(b1-4)[Fuc(a1-6)]GlcNAc
In short: as §1

[36] = target: Neu5Ac(a2-3)Gal(b1-4)GlcNAc(b1-2)Man
In short: as §1

[37] = target: Neu5Ac(a2-3)Gal(b1-4)GlcNAc(b1-3)Gal
In short: as §1

[38] = target: Neu5Ac(a2-3)Gal(b1-4)GlcNAc(b1-3)Gal(b1-4)GlcNAc(b1-3)GalNAc
In short: as §1

[39] = target: Neu5Ac(a2-3)Gal(b1-4)GlcNAc(b1-3)Gal(b1-4)GlcNAc(b1-6)[Gal(b1-3)]GalNAc
In short: as §1

[40] = target: Neu5Ac(a2-3)Gal(b1-4)GlcNAc(b1-3)GalNAc
In short: as §1

[41] = target: Neu5Ac(a2-3)Gal(b1-4)[Fuc(a1-3)]GlcNAc(b1-3)GalNAc
In short: as §1

[42] = target: Neu5Ac(a2-3)Gal6S(b1-4)[Fuc(a1-3)]GlcNAc
In short: as §1

[43] = target: Neu5Ac(a2-6)Gal(b1-4)GlcNAc(b1-3)Gal(b1-4)GlcNAc(b1-3)Gal(b1-4)GlcNAc(b1-2)Man(a1-3)[Neu5Ac(a2-6)Gal(b1-4)GlcNAc(b1-3)Gal(b1-4)GlcNAc(b1-3)Gal(b1-4)GlcNAc(b1-2)Man(a1-6)]GalNAc
In short: as §1

[44] = target: Neu5Ac(a2-6)Gal(b1-4)GlcNAc(b1-6)[Gal(b1-3)]GalNAc
In short: as §1

[45] = target: Neu5Ac(a2-6)GalNAc(b1-4)GlcNAc
In short: as §1

[46] = target: Neu5Ac(a2-6)GlcNAc(b1-4)GlcNAc
In short: as §1

[47] = target: Neu5Ac(a2-6)GlcNAc(b1-4)GlcNAc(b1-4)GlcNAc
In short: as §1

[48] = target: Neu5Ac(a2-8)Neu5Ac(a2-3)Gal(b1-3)GalNAc(b1-4)[Neu5Ac(a2-8)Neu5Ac(a2-3)]Gal(b1-4)Glc
In short: as §1

[49] = target: Neu5Gc(a2-3)Gal(b1-4)[Fuc(a1-3)]GlcNAc
In short: as §1

B1: B1257 (Bifidobacterium sp) (protein)
chain: MKKSIRLVAAIAALAMTAGISACGSSTNGNQAKSDVTAQDVETALTDTSKNVELTVWAYSAKQMEPTVKAFEKKYPHIKINFVNTGAAGDHFTKFQNVVQAQKDIPDVVQMGANKFQQFAVSGALLNFANDSIEKAWSKLYTKTAWAQVHYAGGLYGAPQDATPLANYVRKDILDEHNLQVPESWEDIYNEGIKLHKEDSNKYMGILGSDISFFTNLYRSVGARLWKVNSVDDVELTMNSGKAKEFTEFLQKCLKDGVLEGGTVFTDEFNRSINDGRYATFINENWMGNTYKEQNPSLKGKMVVAAPPSWKGQPYQSSSVGSMMSVSAACPKEKQAAALAFINWLDSDKDAIQSWQDTNNGNFFMAASVYQDDENQRNKKETDGYYANDDVNAVYFDSMDKVNTDWEYLPFMSQVEVVFNDVIVPQMNENGDLVGAMAKAQQELKTYAKDNGFKVTTDAD
glycan array binding signal (z-score) [1]: 23.9 | glycan array binding signal (z-score) [2]: 0.153 | glycan array binding signal (z-score) [3]: -0.158 | glycan array binding signal (z-score) [4]: 3.8 | glycan array binding signal (z-score) [5]: 0.025 | glycan array binding signal (z-score) [6]: -0.086 | glycan array binding signal (z-score) [7]: 0.166 | glycan array binding signal (z-score) [8]: -0.027 | glycan array binding signal (z-score) [9]: 0.046 | glycan array binding signal (z-score) [10]: 0.027 | glycan array binding signal (z-score) [11]: -0.213 | glycan array binding signal (z-score) [12]: -0.023 | glycan array binding signal (z-score) [13]: 0.48 | glycan array binding signal (z-score) [14]: 0.28 | glycan array binding signal (z-score) [15]: 0.314 | glycan array binding signal (z-score) [16]: -0.014 | glycan array binding signal (z-score) [17]: -0.085 | glycan array binding signal (z-score) [18]: 0.324 | glycan array binding signal (z-score) [19]: 0.461 | glycan array binding signal (z-score) [20]: -0.056 | glycan array binding signal (z-score) [21]: -0.051 | glycan array binding signal (z-score) [22]: -0.081 | glycan array binding signal (z-score) [23]: 0.301 | glycan array binding signal (z-score) [24]: -0.051 | glycan array binding signal (z-score) [25]: -0.133 | glycan array binding signal (z-score) [26]: 1.83 | glycan array binding signal (z-score) [27]: -0.103 | glycan array binding signal (z-score) [28]: 0.11 | glycan array binding signal (z-score) [29]: 0.002 | glycan array binding signal (z-score) [30]: -0.138 | glycan array binding signal (z-score) [31]: -0.13 | glycan array binding signal (z-score) [32]: -0.061 | glycan array binding signal (z-score) [33]: -0.128 | glycan array binding signal (z-score) [34]: -0.161 | glycan array binding signal (z-score) [35]: -0.128 | glycan array binding signal (z-score) [36]: 0.015 | glycan array binding signal (z-score) [37]: -0.111 | glycan array binding signal (z-score) [38]: -0.094 | glycan array binding signal (z-score) [39]: -0.087 | glycan array binding signal (z-score) [40]: 0.727 | glycan array binding signal (z-score) [41]: 0.158 | glycan array binding signal (z-score) [42]: -0.194 | glycan array binding signal (z-score) [43]: 0.344 | glycan array binding signal (z-score) [44]: -0.046 | glycan array binding signal (z-score) [45]: -0.178 | glycan array binding signal (z-score) [46]: -0.027 | glycan array binding signal (z-score) [47]: -0.081 | glycan array binding signal (z-score) [48]: -0.004 | glycan array binding signal (z-score) [49]: -0.012
